In PubChem BioAssay (Tox21):
Inconclusive results are not listed. Active and inactive are the calls of the source. Unless noted, calls come from the whole dose curve; as a rule, active = well fitted curve in the direction sought with a large enough effect in the repeat runs; inconclusive = weak or mixed curves; inactive = no such curve, though single readings can be large; an effect the other way counts as inactive or inconclusive.

Columns and labels:
[1] = A CellTox Green Cytotoxicity Assay to monitor cytotoxicity in HepG2 cells - 16 hour (AID 1224876); note: nearly all actives have a fitted effect of over 45% in size
Summary of the method: (§1)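 Continuous culture of HepG2 cells with a membrane-impermeant DNA dye; rising fluorescence marks dead cells. Compound exposure lasted up to 40 h at 37 C, with reads every 8 h from 0 h.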

[2] = qHTS RealTime-Glo MT Cell Viability Assay in HepG2 cells - 32 hour (AID 1224877); note: nearly all actives have a fitted effect of over 55% in size
Summary of the method: (§2)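 Tox21 10K library screened in qHTS format on HepG2 cells carrying RealTime-Glo reagents. Compounds were added after a 5 h preincubation, and the luminescent signal from continuous culture was measured repeatedly during 40 h treatment.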

[3] = A CellTox Green Cytotoxicity Assay to monitor cytotoxicity in HepG2 cells - 24 hour (AID 1224878); note: nearly all actives have a fitted effect of over 45% in size
Summary of the method: as §1

[4] = qHTS RealTime-Glo MT Cell Viability Assay in HEK293 cells - 0 hour (AID 1224880); note: top concentration of the series differs between compounds; nearly all actives have a fitted effect of over 45% in size
Summary of the method: (§3)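 qHTS format; HEK293 cells with NanoLuc/prosubstrate reagent, 37 C/5% CO2 for 5 h pre-dosing; compounds 23 nL in DMSO; luminescence at each time point reflects viable cells.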

[5] = A CellTox Green Cytotoxicity Assay to monitor cytotoxicity in HEK293 cells - 32 hour (AID 1224881); note: nearly all actives have a fitted effect of over 40% in size
Summary of the method: (§4)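 Each value comes from one timepoint of a single continuous run in which HEK293 cells with CellTox Green were exposed to compound for up to 40 h at 37 C, dye fluorescence rising with cell death.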

[6] = A CellTox Green Cytotoxicity Assay to monitor cytotoxicity in HepG2 cells - 0 hour (AID 1224882); note: nearly all actives have a fitted effect of over 35% in size
Summary of the method: as §1

[7] = A CellTox Green Cytotoxicity Assay to monitor cytotoxicity in HEK293 cells - 8 hour (AID 1224884); note: nearly all actives have a fitted effect of over 35% in size
Summary of the method: as §4

[8] = qHTS RealTime-Glo MT Cell Viability Assay in HepG2 cells - 16 hour (AID 1224885); note: nearly all actives have a fitted effect of over 50% in size
Summary of the method: as §2

[9] = qHTS RealTime-Glo MT Cell Viability Assay in HEK293 cells - 24 hour (AID 1224886); note: top concentration of the series differs between compounds; nearly all actives have a fitted effect of over 50% in size
Summary of the method: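 Luminescence generated by NanoLuc from substrate produced by living HEK293 cells served as the viability signal. Each value reflects the reading at its stated time point during continuous 40 h compound exposure at 37 C.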

[10] = qHTS RealTime-Glo MT Cell Viability Assay in HEK293 cells - 8 hour (AID 1224887); note: top concentration of the series differs between compounds; nearly all actives have a fitted effect of over 50% in size
Summary of the method: as §3

[11] = A CellTox Green Cytotoxicity Assay to monitor cytotoxicity in HEK293 cells - 16 hour (AID 1224888); note: nearly all actives have a fitted effect of over 35% in size
Summary of the method: as §4

[12] = qHTS RealTime-Glo MT Cell Viability Assay in HepG2 cells - 0 hour (AID 1224889); note: nearly all actives have a fitted effect of over 50% in size
Summary of the method: as §2

[13] = A CellTox Green Cytotoxicity Assay to monitor cytotoxicity in HepG2 cells - 8 hour (AID 1224890); note: nearly all actives have a fitted effect of over 45% in size
Summary of the method: as §1

[14] = qHTS assay to identify small molecule antagonists of the estrogen receptor alpha (ER-alpha) signaling pathway using the BG1 cell line in the presence of 0.1 nM 17-beta-estradiol - cell viability counter screen (AID 1259241); note: nearly all actives have a fitted effect of over 40% in size
Summary of the method: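 The cell line endogenously expresses full-length ER-alpha and carries four EREs driving luciferase. Cells are cultured 5 days hormone-free, treated 22 hr with compounds and 0.1 nM estradiol, then viability is read by fluorescence.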

[15] = qHTS assay to identify small molecule antagonists of the androgen receptor (AR) signaling pathway using the MDA cell line in the presence of 0.5 nM R1881 - cell viability counter screen (AID 1259242); note: nearly all actives have a fitted effect of over 45% in size
Summary of the method: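 Fluorescence from CellTiter-Fluor, which reports protease activity of live cells, was read 30 min after reagent addition to MDA-kb2 cells that had been incubated 16 hr with compound and 0.5 nM R1881.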

[16] = biological target: Estrogen receptor (Homo sapiens) (UniProt P03372); assay: qHTS assay to identify small molecule antagonists of the estrogen receptor alpha (ER-alpha) signaling pathway using the BG1 cell line in the presence of 0.1 nM 17-beta-estradiol (AID 1259244); note: nearly all actives have a fitted effect of over 50% in size
Summary of the method: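 Quantitative high-throughput screen in VM7Luc4E2 cells: compound plus 0.1 nM E2 (final), 22 h, 37C, 5% CO2; ONE-Glo added, 30 min room temperature, luminescence measured.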

[17] = qHTS assay to identify small molecule phospholipidosis (PLD) inducers (AID 1259344; active = well fitted curve in the direction sought with a large enough effect; an effect the other way counts as inactive or inconclusive)
Summary of the method: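 Quantitative HTS in HepG2: compound plus LipidTOX Red dye for 24 h, paraformaldehyde fixation with Hoechst 33342, widefield high-content imaging; amiodarone as positive and DMSO as negative control.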

[18] = A CellTox Green Cytotoxicity Assay to monitor cytotoxicity in HepG2 cells - 32 hour (AID 1224883); note: nearly all actives have a fitted effect of over 50% in size
Summary of the method: as §1

[19] = biological target: Androgen receptor (Homo sapiens) (UniProt P10275); assay: qHTS assay to identify small molecule antagonists of the androgen receptor (AR) signaling pathway using the MDA cell line in the presence of 0.5 nM R1881 (AID 1259243); note: nearly all actives have a fitted effect of over 50% in size
Summary of the method: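 Inhibition of R1881 (0.5 nM final) induced reporter signal was measured in human MDA-kb2 cells; note the MMTV promoter also responds to GR. Exposure lasted 16 hr at 37C.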

[20] = A CellTox Green Cytotoxicity Assay to monitor cytotoxicity in HepG2 cells - 40 hour (AID 1224879); note: nearly all actives have a fitted effect of over 40% in size
Summary of the method: as §1
% is set by controls: 0 for no effect and ±100 for the full control effect.

Sequence of Androgen receptor (Homo sapiens) (P10275 whole entry, looked up): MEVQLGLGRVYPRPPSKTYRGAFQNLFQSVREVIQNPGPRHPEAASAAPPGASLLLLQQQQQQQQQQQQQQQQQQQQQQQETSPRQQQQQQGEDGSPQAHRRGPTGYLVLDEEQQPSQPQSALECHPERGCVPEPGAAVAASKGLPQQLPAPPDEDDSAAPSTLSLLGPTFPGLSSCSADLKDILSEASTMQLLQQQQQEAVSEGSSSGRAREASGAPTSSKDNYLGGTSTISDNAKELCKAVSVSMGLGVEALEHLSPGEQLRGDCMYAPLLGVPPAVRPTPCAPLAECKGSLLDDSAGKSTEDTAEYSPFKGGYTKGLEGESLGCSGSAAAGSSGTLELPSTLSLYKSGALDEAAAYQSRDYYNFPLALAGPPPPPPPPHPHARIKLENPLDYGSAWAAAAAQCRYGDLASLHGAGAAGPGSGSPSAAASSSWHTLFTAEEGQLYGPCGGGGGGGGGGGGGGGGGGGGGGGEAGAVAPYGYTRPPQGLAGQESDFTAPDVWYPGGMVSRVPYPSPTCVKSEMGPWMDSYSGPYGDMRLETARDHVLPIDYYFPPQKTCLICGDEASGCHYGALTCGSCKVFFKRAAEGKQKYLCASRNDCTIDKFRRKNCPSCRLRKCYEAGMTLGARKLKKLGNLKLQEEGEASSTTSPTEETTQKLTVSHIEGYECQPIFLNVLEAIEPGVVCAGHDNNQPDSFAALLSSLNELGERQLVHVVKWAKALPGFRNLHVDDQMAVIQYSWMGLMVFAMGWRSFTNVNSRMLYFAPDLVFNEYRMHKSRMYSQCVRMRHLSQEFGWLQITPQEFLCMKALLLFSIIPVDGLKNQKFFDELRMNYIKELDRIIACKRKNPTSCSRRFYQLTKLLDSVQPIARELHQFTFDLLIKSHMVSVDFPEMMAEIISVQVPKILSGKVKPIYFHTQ
Sequence of Estrogen receptor (Homo sapiens) (P03372 whole entry, looked up): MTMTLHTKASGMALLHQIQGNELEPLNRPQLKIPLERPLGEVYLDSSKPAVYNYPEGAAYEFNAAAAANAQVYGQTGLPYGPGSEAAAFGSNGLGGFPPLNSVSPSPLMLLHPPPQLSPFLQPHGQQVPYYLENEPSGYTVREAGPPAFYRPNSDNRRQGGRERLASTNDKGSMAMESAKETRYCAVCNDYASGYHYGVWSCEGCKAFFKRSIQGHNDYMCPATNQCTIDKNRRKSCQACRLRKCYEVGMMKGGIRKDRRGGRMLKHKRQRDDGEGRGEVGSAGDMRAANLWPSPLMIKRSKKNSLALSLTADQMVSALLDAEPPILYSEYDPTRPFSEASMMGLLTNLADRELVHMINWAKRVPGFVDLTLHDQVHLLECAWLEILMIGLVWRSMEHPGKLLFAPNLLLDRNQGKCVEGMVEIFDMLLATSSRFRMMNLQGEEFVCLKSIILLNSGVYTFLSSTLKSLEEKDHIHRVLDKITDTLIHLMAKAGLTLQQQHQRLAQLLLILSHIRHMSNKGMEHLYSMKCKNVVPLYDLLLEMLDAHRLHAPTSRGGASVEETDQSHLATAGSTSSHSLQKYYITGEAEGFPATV

Cc1c(NC(=O)c2cccnc2)c(=O)n(-c2ccccc2)n1C
inactive: Potency [1] | outcome [2] | Potency [3] | Potency [4] | Potency [5] | Potency [6] | Potency [7] | outcome [8] | Potency [9] | Potency [10] | Potency [11] | Potency [12] | Potency [13] | outcome [14] | outcome [15] | outcome [16] | outcome [17]

Cc1ccccc1C(N)=O
inactive: Potency [1] | outcome [2] | Potency [3] | Potency [4] | Potency [5] | Potency [6] | Potency [18] | Potency [7] | outcome [8] | Potency [10] | Potency [11] | Potency [13] | outcome [14] | outcome [15] | outcome [16]

CCCSSCCC
inactive: Potency [1] | outcome [2] | Potency [3] | Potency [4] | Potency [5] | Potency [6] | Potency [18] | Potency [7] | outcome [8] | Potency [10] | Potency [11] | Potency [12] | Potency [13] | outcome [14] | outcome [15] | outcome [16]

C=CCN1C[C@H](C(=O)N(CCCN(C)C)C(=O)NCC)C[C@@H]2c3cccc4[nH]cc(c34)C[C@H]21
inactive: Potency [1] | outcome [2] | Potency [3] | Potency [4] | Potency [5] | Potency [6] | Potency [18] | outcome [8] | Potency [10] | Potency [11] | Potency [12] | Potency [13] | outcome [14] | outcome [15] | outcome [16]

CC(=O)O[C@H]1C[C@@H]2CC[C@@]1(C)C2(C)C
inactive: Potency [1] | outcome [2] | Potency [3] | Potency [4] | Potency [6] | Potency [7] | outcome [8] | Potency [9] | Potency [10] | Potency [11] | Potency [12] | Potency [13] | outcome [14] | outcome [15] | Potency [19]

CC(=O)CCc1ccc(OC(C)=O)cc1
inactive: Potency [1] | outcome [2] | Potency [3] | Potency [4] | Potency [5] | Potency [6] | outcome [8] | Potency [9] | Potency [10] | Potency [11] | Potency [12] | Potency [13] | outcome [14] | outcome [15] | outcome [16]

C=C(C)[C@@H]1CC=C(C)CC1
inactive: Potency [1] | outcome [2] | Potency [3] | Potency [4] | Potency [5] | Potency [6] | Potency [18] | Potency [7] | outcome [8] | Potency [10] | Potency [11] | Potency [12] | Potency [13] | outcome [14] | outcome [15] | outcome [16]

CCCCSCCCC
inactive: Potency [1] | outcome [2] | Potency [3] | Potency [4] | Potency [6] | Potency [7] | outcome [8] | Potency [9] | Potency [11] | Potency [12] | Potency [13] | outcome [14] | outcome [15]

Nc1nc(-c2ccccc2)c(Br)c(=O)[nH]1
inactive: Potency [1] | outcome [2] | Potency [4] | Potency [5] | Potency [6] | Potency [18] | Potency [7] | outcome [8] | Potency [9] | Potency [11] | Potency [12] | outcome [14] | outcome [15] | Potency [19] | outcome [16] | outcome [17]

CC(C)(CO)C(O)C(=O)NCCCO (configuration not stated)
inactive: Potency [1] | Potency [3] | Potency [20] | Potency [4] | Potency [5] | Potency [6] | Potency [18] | Potency [7] | outcome [8] | Potency [9] | Potency [10] | Potency [11] | Potency [12] | Potency [13] | outcome [14] | outcome [15] | outcome [16]

CC(C)=CCC[C@@](C)(O)[C@H]1CC=C(C)CC1
inactive: Potency [1] | outcome [2] | Potency [3] | Potency [4] | Potency [5] | Potency [6] | Potency [18] | Potency [7] | outcome [8] | Potency [9] | Potency [11] | Potency [13] | outcome [14] | outcome [15] | outcome [17]

C=CC(=O)CCCCC
inactive: Potency [1] | outcome [2] | Potency [3] | Potency [4] | Potency [5] | Potency [18] | Potency [7] | outcome [8] | Potency [9] | Potency [10] | Potency [11] | Potency [12] | Potency [13] | outcome [14] | outcome [15]

COCCc1ccccn1
inactive: Potency [1] | outcome [2] | Potency [3] | Potency [4] | Potency [5] | Potency [6] | Potency [18] | Potency [7] | outcome [8] | Potency [10] | Potency [11] | Potency [12] | Potency [13] | outcome [14] | outcome [15] | Potency [19] | outcome [16]

CCCc1ccc(O)cc1
inactive: Potency [1] | outcome [2] | Potency [4] | Potency [5] | Potency [6] | Potency [7] | outcome [8] | Potency [9] | Potency [10] | Potency [11] | Potency [12] | outcome [14] | outcome [15] | outcome [16]

CC(O)CC(C)O (configuration not stated)
inactive: Potency [1] | Potency [3] | Potency [20] | Potency [4] | Potency [5] | Potency [6] | Potency [18] | Potency [7] | outcome [8] | Potency [10] | Potency [12] | Potency [13] | outcome [14] | outcome [15]

CN(C)CC/C=C1/c2ccccc2COc2ccc(CC(=O)O)cc21
inactive: Potency [1] | Potency [3] | Potency [20] | Potency [5] | Potency [6] | Potency [18] | Potency [11] | Potency [13] | outcome [14] | outcome [15] | outcome [17]

CC1(C)CC(OC(=O)CCCCCCCCC(=O)OC2CC(C)(C)NC(C)(C)C2)CC(C)(C)N1
inactive: cytotoxicity increase [1] -5.51% [at 15.8 µM] | cytotoxicity [3] -8.38% [at 15.8 µM] | cytotoxicity increase [20] -12% [at 15.8 µM] | activity change, negative = cytotoxicity [4] 17.6% [at 15.8 µM] | cytotoxicity [6] -7.52% [at 15.8 µM] | cytotoxicity increase [18] -10.5% [at 15.8 µM] | cytotoxicity increase [7] -2.02% [at 15.8 µM] | activity change, negative = cytotoxic [8] -0.753% [at 15.8 µM] | activity change, negative = cytotoxicity [9] 13.9% [at 15.8 µM] | activity change, negative = cytotoxicity [10] 1.91% [at 15.8 µM] | activity change [11] -6.19% [at 15.8 µM, hits give high values] | activity change, negative = cytotoxicity [12] 5.75% [at 15.8 µM] | cytotoxicity increase [13] -0.141% [at 15.8 µM] | activity change, negative = cytotoxicity [14] -0.502% [at 19 µM] | viability change, negative = cytotoxic [15] 0.781% [at 19 µM] | activity change, negative = inhibition [16] -2.8% [at 19 µM]
